# A selection: hits, their analogues and other compounds. The true share with any hit is near 11%.
# Tau fibril FP = tau fibrillization inhibition (FP); hit rate 0.39% among 280,000; Potency, µM (top dose mostly 57.7 µM), for inactives: top-dose activity, negative = inhibition, most hits filed as inhibitors; K18 P301L tau heparin fibrillization, Alexa594 FP, 6 h; also: potency is read from the fitted curve at half-maximal effect; nearly all actives have a fitted effect of over 55% in size
# Target sequence (P10636 561-689 P618L limits assumed): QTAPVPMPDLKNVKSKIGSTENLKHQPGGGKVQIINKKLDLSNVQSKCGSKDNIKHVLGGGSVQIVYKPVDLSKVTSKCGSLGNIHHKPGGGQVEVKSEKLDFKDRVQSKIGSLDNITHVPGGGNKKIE
#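 K18 P301L tau (15 uM unlabeled/0.24 uM Alexa 594-labeled, final) + compound + heparin 20 uM final; 100 mM NaOAc pH 7; 6 hr 37 C; ThT 30 uM final added, 1 hr RT; FP ex 555/em 632 nm.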
# Tau ThT inhib = inhibitors of human tau fibril formation, thioflavin T binding; P10636; recombinant tau K18 P301L, heparin-induced fibrillization, ThT fluorescence; Potency, µM (top dose mostly 57.4 µM), without a hit: at the highest dose activity, negative = inhibition, actives largely listed as inhibitors; hit rate 2.1% among 270,000; also: potency is read from the fitted curve at half-maximal effect; nearly all actives have a fitted effect of over 55% in size
#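 ThT emission at 510 nm, taken 1 hr after adding 30 uM dye, quantifies aggregates formed when 20 uM heparin acts on human tau K18 P301L for 6 hr at 37 C.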
# G9a block = inhibitors of human histone lysine methyltransferase G9a | Potency, µM (top dose mostly 102 µM), for inactives: at the highest dose activity, negative = inhibition, most hits filed as inhibitors | G9a H3K9 monomethylation, AlphaScreen, 2 h | Q96KQ7 | hit rate 8.8% among 350,000; also: potency is read from the fitted curve at half-maximal effect; nearly all actives have a fitted effect of over 75% in size
# Target sequence (Q96KQ7 913-1193 limits assumed): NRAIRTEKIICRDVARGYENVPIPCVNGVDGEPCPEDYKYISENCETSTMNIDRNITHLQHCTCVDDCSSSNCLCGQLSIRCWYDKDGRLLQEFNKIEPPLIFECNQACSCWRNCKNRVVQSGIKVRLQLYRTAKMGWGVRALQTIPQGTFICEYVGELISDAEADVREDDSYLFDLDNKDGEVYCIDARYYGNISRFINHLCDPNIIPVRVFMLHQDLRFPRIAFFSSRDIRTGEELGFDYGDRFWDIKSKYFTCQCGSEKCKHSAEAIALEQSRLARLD
#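 AlphaScreen read-out: biotin-H3K9 peptide (500 nM) methylation by 20 nM enzyme with 20 uM SAM, 2 h at room temperature after 15 min compound preincubation; anti-monomethyl H3K9 antibody plus donor/acceptor beads, 10 min dark.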
# Coupling enz = coupling enzyme interference in Giardia aldolase counter-screen. coupling enzyme system counterscreen, AmpLite Red fluorescence. activity change, negative = inhibition, % at 58.2 µM, hits read low. hit rate 0.67% among 290,000. AID 2472; in the data active = activity change below about -30%
#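 Fluorescence at 525 nm excitation and 598 nm emission measured inhibition of the coupled detection system without aldolase. Compounds (at 57.5 uM final) were preincubated 10 min at room temperature with coupling enzyme reagent before a 20 min substrate/AmpLite Red step.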
# Sfp PPTase inh = Sfp phosphopantetheinyl transferase inhibition; Biochemical Sfp PPTase activity, qHTS; hit rate 3.5% among 310,000; Potency, µM, for inactives: largest response in the series, negative = inhibition, hits mostly inhibitors; AID 1490;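 also: the enzyme is Sfp with the accession as filed and its product quenches rhodamine fluorescence; potency is read from the fitted curve at half-maximal effect; 0% = enzyme reaction without inhibitor and -100% = no enzyme wells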
#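 Fluorescence-quenching assay with 15 nM Sfp, 5 uM rhodamine-CoA and 12.5 uM BHQ-2-labelled ybbR peptide in pH 7.6 Hepes/MgCl2 buffer. Enzyme was pre-incubated with compound for 15 min at room temperature. Rate was taken from the 30-min fluorescence change (525/598 nm).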
# Tau fluor counter = counter-screen for tau fibril formation inhibitors; tau K18 P301L (four-repeat tau fragment) Alexa594 fluorescence, heparin fibrillization; Potency, µM (top dose mostly 57.7 µM), without a hit: top-dose activity change, negative = decrease; hit rate 0.93% among 280,000; also: potency is read from the fitted curve at half-maximal effect; nearly all actives have a fitted effect of over 55% in size
#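 Human K18 P301L tau (15 uM unlabeled plus 0.24 uM Alexa 594-labeled, final) in 100 mM sodium acetate pH 7 was mixed with compound and 20 uM heparin and incubated 6 hr at 37 C.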
# Starred values were filed as active, the others as inactive; u = inconclusive; x = no result shown; ! = not active in a repeat; [ ] = another dose, or the depositor's remark. Unless noted, calls follow the shape of the dose curve; as a rule, active = well fitted curve in the direction sought with a large enough effect; inconclusive = small, poorly fitted or top-dose-only effect, or another doubt; inactive = no such curve, though single readings can be large; an effect the other way counts as inactive or inconclusive. Unless noted, % is scaled to controls: 0 for no effect and ±100 for the full control effect.
SMILES,Tau fibril FP,Tau ThT inhib,G9a block,Coupling enz,Sfp PPTase inh,Tau fluor counter
CN1CCN(CCCNC(=O)c2ccc3c(c2)N(Cc2ccccc2)CCS3)CC1,u,-9%,79µM*,1,-15%,-24%
O=C(NC(=S)NC(=O)c1ccccc1F)c1ccccc1F,u,-15%,10µM*,-1,50µM*,-15%
C/C(=N\N1CCN(c2ccccc2)CC1)c1ccco1,-1%,u,56µM*,-5,-10%,-21%
O=C(O)c1ccc(N/N=C/c2ccc(C(F)(F)F)cc2)cc1,u,u,35µM*,8,-1%,-30%
COc1ccc(OC)c(NC(=O)C(C)N2c3cccc4cccc(c34)S2(=O)=O)c1 (centres undefined),x,x,17%,-2,-5%,x
COc1ccc(Cl)cc1C(=O)Nc1nnc2n1CCS2,-6%,3%,u,x,x,-4%
Cc1c(Br)c(=O)oc2c(Br)c(O)ccc12,2%,-6%,-47%,1,-2%,-2%
CC(CN(C)C)CN1c2ccccc2Sc2ccccc21 (centres undefined),-12%,-14%,u,0,-15%,-28%
COc1ccc(NC(=O)Cn2c(=O)n(-c3ccc(C)cc3)c(=O)c3c2cnn3C)cc1,-2%,-2%,29%[59 µM],x,x,-13%
COC(=O)c1ccccc1SC(CC(=O)c1ccccc1)c1ccc(F)cc1 (centres undefined),2%,x,x,0,-3%,-11%
COc1ccc(S(=O)(=O)NCC2CCCN(Cc3ccccc3C)C2)cc1 (centres undefined),5%,-15%,4%,4,9%,-17%
COc1ccc(CNC(=O)Cc2ccc(NC(=O)N3CCSc4ncccc43)cc2)cc1,-5%,4%,u,x,x,3%
O=C(c1ccc(F)cc1F)N(Cc1ccccn1)Cc1ccco1,4%,-8%,22µM*,5,-6%,4%
O=[N+]([O-])c1cccc(OCCN2CCC(Cc3ccccc3)CC2)c1,x,x,11µM*,0,-14%,x
c1ccc2c(c1)CCN(c1nc3cc4c(cc3s1)OCCO4)C2,0%,3%,u,-38*,u,-8%
COc1ccc(NC(=O)c2ccc3c(c2)N(C)CCS3)cc1,x,x,u,0,9%,x
COC(=O)c1c(C)nc(C)c(C(=O)OC)c1-c1ccsc1,4%,-4%,0%,-2,16%,-13%
CN(/C=C/C(=C\C=[N+](C)c1ccccc1)OCCCS(=O)(=O)[O-])c1ccccc1,-12%,u,x,-11,79µM*,-11%
COc1cc(OC)c(NC(=O)c2noc3c2CSc2ccccc2-3)cc1Cl,10%,u,1.6µM*,x,x,-8%
O=C(/C=C/c1ccco1)N1CCN(S(=O)(=O)c2ccc(F)c(F)c2F)CC1,-3%,-7%,u,5,40µM*,-1%
N#CC1CC(c2ccc([N+](=O)[O-])cc2)=NN1c1ccc([N+](=O)[O-])cc1 (centres undefined),13%,3.2µM*,-9%,0,-2%,u
COc1cc(C(C)=O)ccc1OCC(O)CNCC(O)c1ccccc1 (centres undefined),x,x,24%,-1,-23%,x
CN(Cc1ccccc1)C(=O)COC(=O)/C=C/c1ccco1,-2%,-14%,35µM*,2,35µM*,3%
COc1ccc(-c2nc3c(C#N)c[nH]n3c2NC2CCCCC2)c(OC)c1,-2%,-1%,-7%[59 µM],x,x,-4%
CCCCCC(CC(=O)O)C(=O)O (centres undefined),-6%,-5%,-38%[2.33 µM],1,12%,-10%
CCc1nnc(NC(=O)c2nc(S(=O)(=O)Cc3ccc(C)cc3)ncc2Cl)s1,-20%,u,45µM*!,x,-18%,-18%
CCCS(=O)(=O)N1CCN(S(=O)(=O)c2ccc(F)cc2)CC1,8%,-3%,10%[59 µM],-1,6%,5%

# Compound activity: PubChem BioAssay, National Center for Advancing Translational Sciences (NCATS)
